# Assay results taken from PubChem BioAssay (Tox21).
# Values joined by “and” are separate entries in the source; they are usually repeats but may differ in a detail not shown here. Equal values may be shown once. Records with an inconclusive call do not appear. Entries that show only a call come without a potency. Active and inactive are the calls of the source. Unless noted, calls follow the shape of the dose curve; as a rule, active = well fitted curve in the direction sought with a large enough effect in the repeat runs; inconclusive = weak or mixed curves; inactive = no such curve, though single readings can be large; an effect the other way counts as inactive or inconclusive.
# How the values were obtained:
# [1] = qHTS assay to test for compound auto fluorescence at 535 nm (green) in HEK293 cells (AID 720680)
# [2] = qHTS assay to test for compound auto fluorescence at 460 nm (blue) in HEK293 cell free culture (AID 720681)
# How it was run: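 Compounds were added to cell-free DMEM with 10% FBS and fluorescence read directly. The blue channel used 405 nm excitation and 460 nm emission, with triamterene as the reference fluorophore.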
# [3] = qHTS assay to test for compound auto fluorescence at 535 nm (green) in HEK293 cell free culture (AID 720682)
# How it was run: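 No cells present: wells hold DMEM supplemented with 10% FBS, into which compound or vehicle is pinned. Green emission is then recorded (485 nm excitation, 535 nm emission) and scaled to fluorescein.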
# [4] = qHTS assay to test for compound auto fluorescence at 590 nm (red) in HEK293 cell free culture (AID 720683)
# How it was run: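 Cell-free wells of DMEM with 10% FBS received compound, and intrinsic fluorescence was read at excitation/emission 540/590 nm. Values expressed as equivalence to Rose Bengal sodium.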
# [5] = qHTS assay to test for compound auto fluorescence at 460 nm (blue) in HepG2 cell free culture (AID 720685)
# How it was run: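 Cell-free plates of MEM plus 10% FBS received 23 nL compound or DMSO vehicle; blue-channel (405/460 nm) intensity scored against triamterene as reference fluorophore.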
# [6] = qHTS assay to test for compound auto fluorescence at 535 nm (green) in HepG2 cell free culture (AID 720686)
# [7] = qHTS assay to test for compound auto fluorescence at 460 nm (blue) in HepG2 cells (AID 720687)
# How it was run: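 HepG2 cells in MEM with 10% FBS, attached overnight at 37 C, were exposed to compound or DMSO for 1 hr at 37 C, 5% CO2. Blue fluorescence was read at 405/460 nm, with triamterene as reference fluorophore.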
# [8] = target: Glucocorticoid receptor (Homo sapiens) (UniProt P04150); assay: qHTS assay to identify small molecule agonists of the glucocorticoid receptor (GR) signaling pathway (AID 720691; active = well fitted activation curve with a large enough effect in the signal ratio in the repeat runs, not every such curve was filed as active; the % refers to the signal ratio)
# Glucocorticoid receptor (Homo sapiens), sequence (P04150 whole entry, looked up): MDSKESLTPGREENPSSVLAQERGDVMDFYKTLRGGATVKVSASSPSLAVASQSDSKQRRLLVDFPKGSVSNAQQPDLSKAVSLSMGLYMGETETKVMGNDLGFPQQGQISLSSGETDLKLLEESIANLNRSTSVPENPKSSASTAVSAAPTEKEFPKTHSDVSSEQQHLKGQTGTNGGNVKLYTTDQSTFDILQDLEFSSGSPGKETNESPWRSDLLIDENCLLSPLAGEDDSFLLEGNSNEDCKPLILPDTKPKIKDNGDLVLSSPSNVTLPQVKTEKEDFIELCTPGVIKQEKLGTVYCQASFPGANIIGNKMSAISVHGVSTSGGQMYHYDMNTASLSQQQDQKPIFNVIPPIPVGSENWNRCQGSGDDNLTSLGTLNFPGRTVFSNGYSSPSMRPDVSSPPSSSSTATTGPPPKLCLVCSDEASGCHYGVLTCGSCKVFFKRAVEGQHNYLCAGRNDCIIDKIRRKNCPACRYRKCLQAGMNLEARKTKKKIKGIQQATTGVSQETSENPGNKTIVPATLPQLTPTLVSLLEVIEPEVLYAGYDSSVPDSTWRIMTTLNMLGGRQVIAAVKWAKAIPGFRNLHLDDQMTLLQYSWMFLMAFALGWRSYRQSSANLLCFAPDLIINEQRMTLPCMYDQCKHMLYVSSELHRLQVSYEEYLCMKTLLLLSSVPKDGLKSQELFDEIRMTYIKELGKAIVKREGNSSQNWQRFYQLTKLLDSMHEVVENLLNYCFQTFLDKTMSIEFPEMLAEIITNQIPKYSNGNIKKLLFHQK
# How it was run: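 Steps: seed GR-bla HeLa cells, incubate 4 h at 37 C/5% CO2; pin-transfer DMSO-dissolved compounds; incubate 18 h at 37 C; add LiveBLAzer B/G FRET substrate; after 2 h at room temperature, measure fluorescence.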
# [9] = qHTS assay to identify small molecule antagonists of the glucocorticoid receptor (GR) signaling pathway - cell viability counter screen (AID 720693); also: nearly all actives have a fitted effect of over 55% in size; also: potency is read from the fitted curve at half-maximal effect
# [10] = qHTS assay for identifying genotoxic compounds that show differential cytotoxicity against isogenic chicken DT40 cell lines with known DNA damage response pathways - Rev3 mutant cell line (AID 743014); also: nearly all actives have a fitted effect of over 55% in size; also: potency is read from the fitted curve at half-maximal effect
# [11] = qHTS assay for identifying genotoxic compounds that show differential cytotoxicity against isogenic chicken DT40 cell lines with known DNA damage response pathways - Rad54/Ku70 mutant cell line (AID 743015); also: nearly all actives have a fitted effect of over 60% in size; also: potency is read from the fitted curve at half-maximal effect
# [12] = qHTS assay to identify small molecule antagonists of the androgen receptor (AR) signaling pathway - cell viability counter screen (AID 743033; also: nearly all actives have a fitted effect of over 45% in size; also: potency is read from the fitted curve at half-maximal effect)
# [13] = target: Glucocorticoid receptor (Homo sapiens) (UniProt P04150); assay: qHTS assay to identify small molecule antagonists of the glucocorticoid receptor (GR) signaling pathway (AID 720692; active = well fitted inhibition curve with a large enough effect in the signal ratio in the repeat runs, not every such curve was filed as active; the % refers to the signal ratio; also: potency is read from the fitted curve at half-maximal effect)
# How it was run: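 Antagonism was scored as loss of dexamethasone-driven (5 nM final) reporter signal in HeLa cells bearing a glucocorticoid response element–beta-lactamase construct, after 18 h compound exposure at 37 C and 2 h FRET substrate loading.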
# [14] = qHTS assay for identifying genotoxic compounds that show differential cytotoxicity against isogenic chicken DT40 cell lines with known DNA damage response pathways - wild type cell line (AID 743012); also: nearly all actives have a fitted effect of over 60% in size; also: potency is read from the fitted curve at half-maximal effect
# How it was run: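 Cytotoxicity in repair-proficient parental chicken DT40 cells serves as the comparator for Rad54/Ku70- and Rev3-deficient lines. Cells were exposed to compounds for 40 h at 37 C/5% CO2, and ATP-based luminescence (CellTiter-Glo) measured viability.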
# [15] = target: Androgen receptor (Homo sapiens) (UniProt P10275); assay: qHTS assay to identify small molecule agonists of the androgen receptor (AR) signaling pathway using the MDA cell line (AID 743040; also: nearly all actives have a fitted effect of over 20% in size); details: MDA-kb2 AR-luc cells, MMTV luciferase, 16 h; activity change: at 70.3 µM (top of the series), hits give high values
# Androgen receptor (Homo sapiens), sequence (P10275 whole entry, looked up): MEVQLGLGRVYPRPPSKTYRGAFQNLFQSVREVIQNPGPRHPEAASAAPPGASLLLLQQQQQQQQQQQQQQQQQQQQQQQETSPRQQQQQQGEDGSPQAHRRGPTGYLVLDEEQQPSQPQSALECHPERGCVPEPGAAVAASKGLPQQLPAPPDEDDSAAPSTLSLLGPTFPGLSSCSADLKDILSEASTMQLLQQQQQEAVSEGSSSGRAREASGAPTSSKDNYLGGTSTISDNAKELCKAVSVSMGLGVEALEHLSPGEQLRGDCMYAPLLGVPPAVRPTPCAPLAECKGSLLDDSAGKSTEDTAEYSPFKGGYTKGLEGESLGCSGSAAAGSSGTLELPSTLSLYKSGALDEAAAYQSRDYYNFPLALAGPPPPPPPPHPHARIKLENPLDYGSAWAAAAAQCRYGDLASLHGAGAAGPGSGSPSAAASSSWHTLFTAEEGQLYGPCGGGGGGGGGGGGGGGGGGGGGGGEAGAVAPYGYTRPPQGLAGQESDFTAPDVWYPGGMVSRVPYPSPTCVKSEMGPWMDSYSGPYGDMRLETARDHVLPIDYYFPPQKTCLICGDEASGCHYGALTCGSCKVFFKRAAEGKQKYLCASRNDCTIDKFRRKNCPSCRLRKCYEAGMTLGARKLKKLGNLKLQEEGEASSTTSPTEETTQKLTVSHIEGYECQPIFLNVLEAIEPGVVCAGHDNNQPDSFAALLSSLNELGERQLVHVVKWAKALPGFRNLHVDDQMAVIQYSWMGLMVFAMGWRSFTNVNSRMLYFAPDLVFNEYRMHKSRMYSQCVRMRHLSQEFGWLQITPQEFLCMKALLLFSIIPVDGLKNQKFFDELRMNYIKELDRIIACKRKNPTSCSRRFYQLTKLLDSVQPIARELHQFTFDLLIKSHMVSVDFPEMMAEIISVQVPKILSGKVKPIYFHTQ
# How it was run: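 Luciferase read-out, ONE-Glo, 30 min RT. Cells: MDA-kb2 AR-luc, MMTV promoter with AR and GR response elements. Compound exposure 16 h, 37C, 0% CO2, after 5 h pre-incubation. qHTS agonist mode.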
# [16] = qHTS assay to identify small molecule antagonists of the androgen receptor (AR) signaling pathway using the MDA cell line - cell viability counter screen (AID 743041; also: nearly all actives have a fitted effect of over 45% in size; also: potency is read from the fitted curve at half-maximal effect)
# How it was run: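 Cytotoxicity counter screen: MDA-kb2 AR-luc cells, compound + R1881, 16 h, 37C, 0% CO2; CellTiter-Fluor added at 15.5 h, fluorescence read after 30 min.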
# [17] = target: Androgen receptor (Homo sapiens) (UniProt P10275); assay: qHTS assay to identify small molecule antagonists of the androgen receptor (AR) signaling pathway using the MDA cell line (AID 743042; also: nearly all actives have a fitted effect of over 55% in size; also: potency is read from the fitted curve at half-maximal effect)
# How it was run: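 MDA-kb2 breast carcinoma cells carrying MMTV-luciferase (AR/GR responsive) were co-treated with compounds and the agonist R1881 for 16 h at 37C. Inhibition read as ONE-Glo luminescence; CellTiter-Fluor fluorescence measured in parallel for cytotoxicity.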
# [18] = qHTS assay to test for compound auto fluorescence at 590 nm (red) in HepG2 cell free culture (AID 720684)
# How it was run: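 Rose Bengal sodium served as the reference for red signal. Test compounds were dispensed into serum-containing MEM (10% FBS) without cells, and plates were read at 540/590 nm.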
# [19] = target: Androgen receptor (Homo sapiens) (UniProt P10275); assay: qHTS assay to identify small molecule agonists of the androgen receptor (AR) signaling pathway (AID 743036; active = well fitted activation curve with a large enough effect in the signal ratio in the repeat runs, with a control signal flat, not every such curve was filed as active; the % refers to the signal ratio; also: potency is read from the fitted curve at half-maximal effect)
# How it was run: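 Quantitative HTS of the Tox21 10K library in HEK293 cells bearing a stably integrated UAS-controlled beta-lactamase reporter. Compound exposure lasted 16 h at 37C. Reporter activity was detected by FRET substrate fluorescence after 2 h at room temperature.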
# [20] = target: Androgen receptor (Homo sapiens) (UniProt P10275); assay: qHTS assay to identify small molecule antagonists of the androgen receptor (AR) signaling pathway (AID 743035; active = well fitted inhibition curve with a large enough effect in the signal ratio in the repeat runs, not every such curve was filed as active; the % refers to the signal ratio)
# How it was run: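 Steps: seed AR-UAS-bla GripTite HEK293 cells, incubate 4 h at 37C; pin in test compound, then add agonist R1881; incubate 16 h at 37C; add LiveBLAzer B/G FRET substrate, 2 h at room temperature; read fluorescence.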
compound,measurement,setting,value
CC(C)c1ccc(OP(=O)(Oc2ccc(C(C)C)cc2)Oc2ccc(C(C)C)cc2)cc1,outcome,[1],inactive
same,outcome,[2],inactive
same,outcome,[3],inactive
same,outcome,[4],inactive
same,outcome,[5],inactive
same,outcome,[6],inactive
same,outcome,[7],inactive
same,Potency,[8],inactive
same,Potency,[9],inactive
same,Potency,[10],61.6 µM (active) and 27.3 µM (active)
same,Potency,[11],69.1 µM (active) and 54.5 µM (active) and 21.7 µM (active)
same,Potency,[12],inactive
COP(=O)(OC)OC(Br)C(Cl)(Cl)Br (centres undefined),outcome,[1],inactive
same,outcome,[2],inactive
same,outcome,[3],inactive
same,outcome,[4],inactive
same,outcome,[5],inactive
same,outcome,[6],inactive
same,outcome,[7],inactive
same,Potency,[8],inactive
same,Potency,[13],inactive
same,Potency,[14],30.7 µM (active) and 13.7 µM (active)
same,Potency,[10],13.7 µM (active)
same,Potency,[11],38.6 µM (active) and 21.7 µM (active)
same,Potency,[15],inactive
same,Potency,[16],inactive
same,Potency,[17],68.7 µM (active) and 61.1 µM (active)
CCC(C)Cl (centres undefined),outcome,[1],inactive
same,outcome,[2],inactive
same,outcome,[3],inactive
same,outcome,[4],inactive
same,outcome,[5],inactive
same,outcome,[7],inactive
same,Potency,[8],inactive
same,Potency,[13],inactive
same,Potency,[9],inactive
same,Potency,[14],inactive
same,Potency,[10],inactive
same,Potency,[11],inactive
same,Potency,[12],inactive
same,Potency,[16],inactive
Nc1cc(Cl)cc(C(=O)O)c1Cl,outcome,[1],inactive
same,outcome,[2],inactive
same,outcome,[3],inactive
same,outcome,[4],inactive
same,outcome,[5],inactive
same,outcome,[6],inactive
same,outcome,[7],inactive
same,Potency,[14],inactive
same,Potency,[10],inactive
same,Potency,[11],inactive
same,Potency,[12],inactive
same,Potency,[16],inactive
OC[P+](CO)(CO)CO,outcome,[1],inactive
same,outcome,[2],inactive
same,outcome,[3],inactive
same,outcome,[4],inactive
same,outcome,[5],inactive
same,outcome,[6],inactive
same,outcome,[7],inactive
same,Potency,[8],inactive
same,Potency,[13],inactive
same,Potency,[9],inactive
same,Potency,[14],inactive
same,Potency,[10],inactive
same,Potency,[11],inactive
same,Potency,[12],inactive
same,Potency,[16],inactive
C[C@]12C=CC3=C4CCC(=O)C=C4CC[C@H]3[C@@H]1CC[C@@H]2O,outcome,[1],inactive
same,outcome,[3],inactive
same,outcome,[4],inactive
same,outcome,[18],inactive
same,Potency,[9],24.4 µM (active)
same,Potency,[10],68.1 µM (active)
same,Potency,[12],inactive
same,Potency,[19],0.0027 µM (active)
same,activity change,[15],189% (active)
same,Potency,[16],inactive
same,Potency,[17],inactive
CCN(C(C)=O)c1cccc(-c2ccnc3c(C#N)cnn23)c1,outcome,[1],inactive
same,outcome,[2],inactive
same,outcome,[3],inactive
same,outcome,[4],inactive
same,outcome,[7],inactive
same,Potency,[14],inactive
same,Potency,[10],inactive
same,Potency,[11],inactive
same,Potency,[12],inactive
same,Potency,[16],inactive
COc1cc(CC(C)N)c(OC)cc1Br (centres undefined),outcome,[1],inactive
same,outcome,[2],inactive
same,outcome,[3],inactive
same,outcome,[4],inactive
same,outcome,[18],inactive
same,outcome,[7],inactive
same,Potency,[9],inactive
same,Potency,[14],11.2 µM (active) and 29.8 µM (active)
same,Potency,[10],15.9 µM (active)
same,Potency,[11],15.9 µM (active)
same,Potency,[12],inactive
same,Potency,[16],inactive
SCc1ccccc1,outcome,[1],inactive
same,outcome,[2],inactive
same,outcome,[3],inactive
same,outcome,[4],inactive
same,outcome,[5],inactive
same,outcome,[6],inactive
same,outcome,[7],inactive
same,Potency,[8],inactive
same,Potency,[9],inactive
same,Potency,[14],inactive
same,Potency,[10],inactive
same,Potency,[12],inactive
same,Potency,[16],inactive
C[N+](C)(C)CC1CO1 (centres undefined),outcome,[1],inactive
same,outcome,[2],inactive
same,outcome,[3],inactive
same,outcome,[4],inactive
same,outcome,[5],inactive
same,outcome,[7],inactive
same,Potency,[9],inactive
same,Potency,[10],13.7 µM (active)
same,Potency,[12],inactive
same,Potency,[20],inactive
same,Potency,[19],inactive
same,Potency,[15],inactive
same,Potency,[16],inactive
same,Potency,[17],inactive
CCOP(=O)(O)C(N)=O,outcome,[1],inactive
same,outcome,[2],inactive
same,outcome,[3],inactive
same,outcome,[4],inactive
same,outcome,[5],inactive
same,outcome,[6],inactive
same,outcome,[7],inactive
same,Potency,[8],inactive
same,Potency,[13],inactive
same,Potency,[14],inactive
same,Potency,[10],inactive
same,Potency,[12],inactive
same,Potency,[16],inactive
O=C(Cc1ccccc1)c1ccccc1,outcome,[1],inactive
same,outcome,[2],inactive
same,outcome,[3],inactive
same,outcome,[4],inactive
same,outcome,[5],inactive
same,outcome,[6],inactive
same,outcome,[7],inactive
same,Potency,[8],inactive
same,Potency,[13],inactive
same,Potency,[14],inactive
same,Potency,[10],inactive
same,Potency,[11],inactive
same,Potency,[12],inactive
same,Potency,[16],inactive
O=C(O)c1cc(I)cc(I)c1I,outcome,[1],inactive
same,outcome,[2],inactive
same,outcome,[3],inactive
same,outcome,[4],inactive
same,outcome,[5],inactive
same,outcome,[6],inactive
same,outcome,[7],inactive
same,Potency,[8],inactive
same,Potency,[13],inactive
same,Potency,[9],inactive
same,Potency,[14],inactive
same,Potency,[10],inactive
same,Potency,[11],inactive
same,Potency,[12],inactive
same,Potency,[16],inactive
N#CC1(N=NC2(C#N)CCCCC2)CCCCC1,outcome,[1],inactive
same,outcome,[2],inactive
same,outcome,[3],inactive
same,outcome,[4],inactive
same,outcome,[5],inactive
same,outcome,[6],inactive
same,outcome,[7],inactive
same,Potency,[8],inactive
same,Potency,[13],inactive
same,Potency,[9],inactive
same,Potency,[14],inactive
same,Potency,[10],inactive
same,Potency,[12],inactive
same,Potency,[16],inactive
O=C([O-])c1ccccn1.O=C([O-])c1ccccn1.O=C([O-])c1ccccn1.[Cr+3],outcome,[1],inactive
same,outcome,[2],inactive
same,outcome,[3],inactive
same,outcome,[4],inactive
same,outcome,[6],inactive
same,outcome,[7],inactive
same,Potency,[8],inactive
same,Potency,[9],inactive
same,Potency,[14],inactive
same,Potency,[10],inactive
same,Potency,[11],inactive
same,Potency,[12],inactive
same,Potency,[16],inactive
CCCCCCCCn1sccc1=O,outcome,[1],inactive
same,outcome,[2],inactive
same,outcome,[3],inactive
same,outcome,[4],inactive
same,outcome,[5],inactive
same,outcome,[7],inactive
same,Potency,[8],inactive
same,Potency,[13],49.1 µM (active) and 36.3 µM (active)
same,Potency,[9],inactive
same,Potency,[14],4.87 µM (active) and 454 nM (active)
same,Potency,[10],2.17 µM (active) and 719 nM (active)
same,Potency,[12],4.37 µM (active) and 20.4 µM (active)
same,Potency,[16],36 µM (active)
CN[C@@H](C)[C@H](O)c1ccccc1,outcome,[1],inactive
same,outcome,[2],inactive
same,outcome,[3],inactive
same,outcome,[4],inactive
same,outcome,[5],inactive
same,outcome,[6],inactive
same,outcome,[7],inactive
same,Potency,[8],inactive
same,Potency,[13],inactive
same,Potency,[9],inactive
same,Potency,[14],inactive
same,Potency,[11],inactive
same,Potency,[12],inactive
same,Potency,[16],inactive
